30 molecules from PubChem BioAssay (Tox21) can be followed below.

Assay [1] is described as follows: qHTS assay to identify small molecule antagonists of the glucocorticoid receptor (GR) signaling pathway - cell viability counter screen (AID 720693). Further: nearly all actives have a fitted effect of over 55% in size. Further: potency means the concentration at half of the fitted maximal effect.
Assay [2] can be described thus: qHTS assay for identifying genotoxic compounds that show differential cytotoxicity against isogenic chicken DT40 cell lines with known DNA damage response pathways - wild type cell line (AID 743012). Further: nearly all actives have a fitted effect of over 60% in size. Further: potency means the concentration at half of the fitted maximal effect. The method in brief:
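Viability by ATP luminescence (CellTiter-Glo, 30 min RT) after 40 h compound treatment at 37 C/5% CO2, using 300 parental DNA repair-proficient DT40 cells per well.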

Assay [3] in a line: qHTS assay for identifying genotoxic compounds that show differential cytotoxicity against isogenic chicken DT40 cell lines with known DNA damage response pathways - Rev3 mutant cell line (AID 743014). Further: nearly all actives have a fitted effect of over 55% in size. Further: potency means the concentration at half of the fitted maximal effect.
Assay [4] is described as follows: qHTS assay for identifying genotoxic compounds that show differential cytotoxicity against isogenic chicken DT40 cell lines with known DNA damage response pathways - Rad54/Ku70 mutant cell line (AID 743015). Further: nearly all actives have a fitted effect of over 60% in size. Further: potency means the concentration at half of the fitted maximal effect.
The nature of assay [5]: qHTS assay to identify small molecule antagonists of the androgen receptor (AR) signaling pathway - cell viability counter screen (AID 743033; further: nearly all actives have a fitted effect of over 45% in size; further: potency means the concentration at half of the fitted maximal effect).
Assay [6] in a line: qHTS assay to identify small molecule antagonists of the androgen receptor (AR) signaling pathway using the MDA cell line - cell viability counter screen (AID 743041; further: nearly all actives have a fitted effect of over 45% in size; further: potency means the concentration at half of the fitted maximal effect). The procedure, abridged: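 In this qHTS counter assay, fluorescence intensity after CellTiter-Fluor addition indicated viability of MDA-kb2 AR-luc cells given compounds and R1881 for 16 h at 37C.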
Assay [7] deals with Androgen receptor (Homo sapiens) (UniProt P10275). The assay is described as follows: qHTS assay to identify small molecule agonists of the androgen receptor (AR) signaling pathway using the MDA cell line (AID 743040; further: nearly all actives have a fitted effect of over 20% in size; further: potency means the concentration at half of the fitted maximal effect). The method in brief: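 Cell-based luciferase reporter: MDA-kb2, MMTV promoter (AR + GR response elements). 16 h compound exposure at 37C; ONE-Glo, 30 min RT, luminescence.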
Sequence of Androgen receptor (Homo sapiens) (P10275 whole entry, looked up): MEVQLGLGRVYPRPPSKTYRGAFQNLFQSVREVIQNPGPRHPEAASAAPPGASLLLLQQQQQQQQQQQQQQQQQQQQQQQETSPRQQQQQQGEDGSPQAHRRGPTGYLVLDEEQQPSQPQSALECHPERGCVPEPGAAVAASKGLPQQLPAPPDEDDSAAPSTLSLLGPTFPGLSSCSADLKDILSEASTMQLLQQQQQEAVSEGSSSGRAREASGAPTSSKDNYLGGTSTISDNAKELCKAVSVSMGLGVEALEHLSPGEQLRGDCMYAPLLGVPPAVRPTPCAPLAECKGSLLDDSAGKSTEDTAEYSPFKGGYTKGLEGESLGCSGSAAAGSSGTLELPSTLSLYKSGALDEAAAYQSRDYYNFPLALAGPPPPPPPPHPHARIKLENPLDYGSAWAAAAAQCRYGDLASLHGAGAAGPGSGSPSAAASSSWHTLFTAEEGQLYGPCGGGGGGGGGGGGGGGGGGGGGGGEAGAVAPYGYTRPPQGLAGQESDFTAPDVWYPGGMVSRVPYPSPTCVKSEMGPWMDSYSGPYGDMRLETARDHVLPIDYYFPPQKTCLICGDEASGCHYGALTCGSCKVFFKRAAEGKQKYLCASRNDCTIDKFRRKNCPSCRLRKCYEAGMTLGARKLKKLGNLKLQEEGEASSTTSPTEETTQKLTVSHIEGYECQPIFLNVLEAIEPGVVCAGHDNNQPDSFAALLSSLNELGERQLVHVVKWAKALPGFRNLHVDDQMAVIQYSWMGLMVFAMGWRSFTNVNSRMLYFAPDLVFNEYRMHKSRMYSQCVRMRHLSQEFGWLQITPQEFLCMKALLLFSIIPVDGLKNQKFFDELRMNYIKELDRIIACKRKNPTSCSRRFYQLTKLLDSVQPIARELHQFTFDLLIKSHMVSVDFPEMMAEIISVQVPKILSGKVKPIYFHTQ

Assay [8] shares this target. Description: qHTS assay to identify small molecule antagonists of the androgen receptor (AR) signaling pathway (AID 743035; active means well fitted inhibition curve with a large enough effect in the signal ratio in the repeat runs, not every such curve was filed as active; the % refers to the signal ratio; further: potency means the concentration at half of the fitted maximal effect). The method in brief: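 Antagonist mode: AR-bla HEK293 cells co-treated with test compounds and agonist R1881 for 16 h at 37C, 5% CO2. Beta-lactamase activity read as FRET fluorescence after 2 h room-temperature substrate loading.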
The target is the same in assay [9]. The assay is described as follows: qHTS assay to identify small molecule antagonists of the androgen receptor (AR) signaling pathway using the MDA cell line (AID 743042; further: nearly all actives have a fitted effect of over 55% in size; further: potency means the concentration at half of the fitted maximal effect). The procedure, abridged: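 MDA-kb2 cells (human breast carcinoma, stably carrying an MMTV-luciferase reporter responsive to AR and GR) were plated at 3,000 cells/well and preincubated 5 hr at 37C, then given compound plus R1881 agonist for 16 h. ONE-Glo luminescence was read.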

Assay [10] shares this target. The assay is described as follows: qHTS assay to identify small molecule agonists of the androgen receptor (AR) signaling pathway (AID 743036; active means well fitted activation curve with a large enough effect in the signal ratio in the repeat runs, with a control signal flat, not every such curve was filed as active; the % refers to the signal ratio). The procedure, abridged: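 AR-bla HEK293 cells, 2,000/well; 4 h preincubation 37C/5% CO2; compound (DMSO) 16 h at 37C; LiveBLAzer B/G FRET substrate 2 h RT; fluorescence intensity read-out.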

Records with an inconclusive call do not appear. Calls of active or inactive are those of the source. Unless noted, the call rests on the fitted dose curve; in most records, active means well fitted curve in the direction sought with a large enough effect in the repeat runs; inconclusive means weak or mixed curves; inactive means no such curve, though single readings can be large; an effect the other way counts as inactive or inconclusive.

On to `CC(C)CCCCCCOC(=O)c1ccc(C(=O)OCCCCCCC(C)C)c(C(=O)OCCCCCCC(C)C)c1`, for which the Potency result in assay [1], in assay [2], in [3], in assay [4], in assay [5] and in assay [6] was “inactive” throughout.

As for `CCOC(=S)SSC(=S)OCC`, the Potency entry in assay [1], in assay [2], in assay [3], in [4], in assay [5] and in [6] was “inactive” each time.

Take `CC(=O)c1c(C)c([N+](=O)[O-])c(C(C)(C)C)c([N+](=O)[O-])c1C`: the Potency result in [1], in [2], in [3], in assay [4], in assay [5] and in assay [6] was “inactive” in each case.

In the case of `CCCCCCCCCCCCC(=O)O`, the Potency result in assay [1], in assay [2], in [3], in assay [4], in [5] and in assay [6] was “inactive” throughout.

Turning to `CC(=O)OC/C=C/c1ccccc1`, the Potency entry in assay [1], in assay [2], in assay [3], in assay [4], in assay [5] and in assay [6] was “inactive” throughout.

For the molecule `O=C(O)/C=C/c1cnc[nH]1`, the Potency result in [1], in assay [2], in [3], in assay [4], in assay [5] and in assay [6] was “inactive” throughout.

In the case of `CC(=O)NCCCS(=O)(=O)O`, the Potency result in assay [1], in [2], in assay [3], in assay [4], in assay [5] and in assay [6] was “inactive” in each case.

For `CC(=O)Nc1ccc(/C=N/NC(N)=S)cc1`, the Potency result in assay [1], in [2], in assay [3], in [4], in assay [5] and in assay [6] was “inactive” throughout.

In the case of `CC1(C)[C@H]2CC[C@]1(C)[C@H](O)C2`, the Potency entry in assay [1], in assay [2], in [3], in assay [4], in assay [5] and in assay [6] was “inactive” throughout.

As to `CCCCOC(=O)/C=C\C(=O)OCCCC`, the Potency result in [1], in assay [2], in [3], in assay [4], in assay [5] and in assay [6] was “inactive” throughout.

As for `C=CC(C)(CCC=C(C)C)OC(=O)c1ccccc1` (stereo not given), the Potency entry in [1], in assay [2], in assay [5] and in [6] was “inactive” each time. In addition, the Potency in assay [3] was 24.3 µM (active); in assay [4], 27.3 µM (active).

Take `CCCC[C@H]1CN(CC2CCOCC2)C(=O)OC12CCN(C1(C)CCN(C(=O)c3c(C)ncnc3C)CC1)CC2`: the Potency result in assay [1], in assay [2], in assay [3], in assay [4], in assay [5] and in assay [6] was “inactive” throughout.

Take `CCCCCCCCCC=O`: the Potency result in assay [1], in assay [2], in assay [3], in assay [4], in [5] and in [6] was “inactive” each time.

`CC(=O)/C(C)=C/C1C(C)=CCCC1(C)C` (stereo not given): the Potency result in assay [1], in [2], in assay [3], in assay [4], in [5] and in assay [6] was “inactive” each time.

Take `O=c1c2ccccc2nnn1CCl`: the Potency result in [1], in [2], in assay [3], in assay [4], in [5] and in assay [6] was “inactive” in each case.

As for `C1=Cc2ccccc2C1`, the Potency entry in assay [1], in assay [2], in [3], in [4], in assay [5] and in assay [6] was “inactive” each time.

Take `COc1cc(C(C)(C)C)c(O)c(C(C)(C)C)c1`: the Potency entry in [1], in [5] and in [6] was “inactive” in each case. Further, the figures for the Potency in assay [2], in [3] and in [4] were 38.6 µM (active), 27.3 µM (active) and 30.6 µM (active), respectively.

Take `S=C(S)NCCNC(=S)S`: the Potency result in assay [1], in [2], in [3], in assay [4], in assay [5] and in assay [6] was “inactive” throughout.

`Nc1ccc(C(=O)Nc2ccccc2N)cc1`: the Potency entry in [1], in assay [5] and in [6] was “inactive” in each case. Besides, the Potency is 1.5 µM (active) in assay [2], 0.422 µM (active) in [3] and 10.6 µM (active) in assay [7].

As to `CCOC(=O)[C@H](CCc1ccccc1)N[C@H]1CCc2ccccc2N(CC(=O)O)C1=O`, the Potency entry in assay [1] and in assay [6] was “inactive” in each case. Also, the Potency in [2] is 11.9 µM (active); in assay [3] it was 23.7 µM (active); in assay [4], 21.1 µM (active).

With `O=C(Cl)c1ccc([N+](=O)[O-])cc1`, the Potency entry in assay [1], in assay [2], in [3], in [5], in [8] and in assay [6] was “inactive” throughout. Besides, the Potency result in assay [9] was “inactive”.

For `C=Cc1c(C)c2cc3[nH]c(cc4nc(cc5nc(cc1[nH]2)C(C)=C5CCC(=O)O)C(CCC(=O)O)=C4C)c(C)c3C=C`, the Potency entry in assay [1], in assay [2], in assay [3], in assay [4] and in [6] was “inactive” throughout.

As to `Cc1cc(C)c(S(=O)(=O)O)cc1N=Nc1cc(S(=O)(=O)O)c2ccccc2c1O`, the Potency result in assay [1], in assay [2], in assay [3], in assay [5], in assay [8] and in assay [7] was “inactive” each time. For the same molecule, in assay [9], the Potency entry was “inactive”. For the same molecule, the call in assay [10] was inactive. The Potency in assay [6] is 30.6 µM (active).

With `O=C(Cl)c1c(Cl)cccc1Cl`, the Potency result in [1], in assay [2], in assay [3], in assay [4] and in [6] was “inactive” throughout.

Turning to `COc1ccccc1OC(=O)Oc1ccccc1OC`, the Potency entry in [1], in [2], in [3], in assay [5], in [7] and in assay [6] was “inactive” throughout. Further, in assay [9], the Potency result is “inactive”. Besides, the molecule was called inactive in [10].

Regarding `COc1ccc(C(C)=O)cc1`, the Potency result in assay [1], in assay [2], in assay [3], in assay [5], in assay [8] and in assay [7] was “inactive” each time. For the same molecule, the Potency result in assay [6] and in [9] was “inactive” throughout. The result in [10] was inactive.

Take `Cc1cccc(Oc2ccccc2)c1`: the Potency result in [1], in [2], in assay [3], in assay [4], in assay [5] and in [6] was “inactive” throughout.

In the case of `CCCCCCc1ccc(N)cc1`, the Potency entry in assay [1], in assay [7], in [6] and in assay [9] was “inactive” throughout. Moreover, the Potency in [2] is 19.3 µM (active); in assay [3] it was 34.4 µM (active); in [4], 43.3 µM (active); in [8], 24.5 µM (active). Besides, the outcome in [10] was inactive.

As for `NC(N)=NN=C(/C=C/c1ccc([N+](=O)[O-])o1)/C=C/c1ccc([N+](=O)[O-])o1`, the Potency in assay [1] was 5.35 µM (active); in assay [2] it was 1.5 µM (active); in assay [3], 0.75 µM (active); in assay [5], 9.52 µM (active); in [8], 5.35 µM (active); in assay [6], 23.7 µM (active). The Potency in assay [9] is 5.96 µM (active). For the same molecule, in assay [7], the Potency result is “inactive”.

`Cc1cccc(C(C)(C)C)c1O`: the Potency entry in assay [1], in assay [2], in assay [3], in assay [4] and in assay [6] was “inactive” each time.
